Assay results reported in the supplement of paper PMC6555819.

How the values were obtained:
Assay in all cases: PBM binding z-score (relative to random genomic background probes); higher = stronger binding; sequences stand for … in GC…GCGATTGACAGCGTAGAATGAAGG
[1] = test system: PPARg:RXRa DBDmut IVT, anti-RXR (DBD mutation: RXRa K156A/R161A, NR concentration 270 nM, RXRa partner concentration 90 nM)
Summary of the method: (§1)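 Custom Agilent 4×180K protein-binding microarrays carried double-stranded probes. Their 34-nt variable regions held direct-repeat seeds, single-nucleotide variants, half-site ablations and random human genomic background sequences. Arrays were incubated 1 h with ligand-free nuclear receptor dimers in PBS pH 7.4, 2% milk, 0.02% Triton X-100, 1 mM DTT, 0.2 mg/mL BSA and 0.4 mg/ml salmon testes DNA. Antibodies against each partner (one per run) detected binding, and scanned fluorescence was regression-normalized. Binding z-scores use random background probes as reference.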

[2] = test system: PPARg:RXRa IVT, anti-PPARg (NR concentration 270 nM, RXRa partner concentration 90 nM)
Summary of the method: as §1

[3] = test system: PPARg DBDmut:RXRa IVT, anti-PPARg (DBD mutation: PPARg1 K132A/R137A, NR concentration 270 nM, RXRa partner concentration 90 nM)
Summary of the method: as §1

[4] = test system: PPARg DBDmut IVT, anti-PPARg (DBD mutation: PPARg1 K132A/R137A, NR concentration 270 nM)
Summary of the method: as §1

[5] = test system: PPARg homodimer (NR concentration 180 nM)
Summary of the method: as §1

[6] = test system: PXR:RXRa (NR concentration 270 nM, RXRa partner concentration 90 nM)
Summary of the method: as §1

[7] = test system: PXR homodimer (NR concentration 270 nM)
Summary of the method: as §1

[8] = test system: RARa:RXR (NR concentration 270 nM, RXRa partner concentration 90 nM)
Summary of the method: as §1

[9] = test system: RARa homodimer (NR concentration 270 nM)
Summary of the method: as §1

[10] = test system: RARb:RXRa (NR concentration 270 nM, RXRa partner concentration 90 nM)
Summary of the method: as §1

[11] = test system: RARb homodimer (NR concentration 270 nM)
Summary of the method: as §1

[12] = test system: RARg:RXRa (NR concentration 270 nM, RXRa partner concentration 90 nM)
Summary of the method: as §1

[13] = test system: RARg homodimer (NR concentration 270 nM)
Summary of the method: as §1

[14] = test system: RXRa DBDmut IVT, anti-RXR (DBD mutation: RXRa K156A/R161A, NR concentration 90 nM)
Summary of the method: as §1

[15] = test system: RXRa homodimer (NR concentration 180 nM)
Summary of the method: as §1

[16] = test system: THRa:RXRa (NR concentration 90 nM, RXRa partner concentration 90 nM)
Summary of the method: as §1

[17] = test system: THRa homodimer (NR concentration 90 nM)
Summary of the method: as §1

[18] = test system: VDR homodimer (NR concentration 270 nM)
Summary of the method: as §1

| Sequence | PBM binding z-score [1] | PBM binding z-score [2] | PBM binding z-score [3] | PBM binding z-score [4] | PBM binding z-score [5] | PBM binding z-score [6] | PBM binding z-score [7] | PBM binding z-score [8] | PBM binding z-score [9] | PBM binding z-score [10] | PBM binding z-score [11] | PBM binding z-score [12] | PBM binding z-score [13] | PBM binding z-score [14] | PBM binding z-score [15] | PBM binding z-score [16] | PBM binding z-score [17] | PBM binding z-score [18] |
| --- | --- | --- | --- | --- | --- | --- | --- | --- | --- | --- | --- | --- | --- | --- | --- | --- | --- | --- |
| AATACAGGGTCATCGTAGGCCAGAGTTCGCACAG | 2.96 | 4.45 | 1.89 | 1.85 | 3.53 | 5.76 | 2.02 | 5.59 | 0.95 | 4.33 | 3.88 | 5.67 | 5.21 | 3.68 | 6.43 | 4.77 | 1.65 | 5.37 |
| CCTTACGGGTCACGAGCTTATAGCACGACGAGCG | 3.78 | 4.75 | 2.37 | 2.07 | 3.27 | 3.85 | -0.361 | 5.25 | 0.902 | 4.42 | 3.08 | 5.67 | 5.35 | 1.94 | 6.23 | 3.07 | 0.145 | 0.809 |
| CGTCGAAGGTCAGAGAGGTCAGTGAATGCCGAGT | 2.6 | 3.03 | -0.434 | -0.601 | 6.33 | 6.06 | 11.6 | 5.68 | 3.9 | 5.05 | 5.14 | 6.51 | 7.29 | 2.6 | 5.68 | 3.85 | 1.32 | 5.14 |
| TCATATAGGTAATGGTGAAAGTCGAACGATATGA | 3.77 | 2.74 | 1.66 | 1.7 | 0.415 | 0.253 | -0.311 | 0.342 | 0.0985 | 0.417 | -0.191 | 0.377 | 0.547 | 0.843 | 0.587 | -0.0618 | -0.634 | -0.582 |
| GCTAGCAGGCCATTTGGGTCAGTCAATGACGGGC | 1.4 | 1.05 | -0.511 | -1.16 | -0.0651 | -0.047 | 0.065 | 0.213 | -1.59 | 1.12 | 1.42 | 0.49 | 1.01 | -0.27 | 0.218 | 0.812 | -0.371 | -0.151 |
| ACAGACAGGTGAGTGAAGGTACCTCAGCTGGACG | 0.368 | 0.143 | -0.279 | -0.459 | -0.919 | -0.854 | -0.592 | -0.657 | -1.02 | 0.213 | -0.44 | -0.0299 | 0.22 | -0.86 | -0.0741 | 0.291 | -0.575 | -0.908 |
| TGTCAAAGTTCCAAGGTAACGTAAGTATCCACAC | -0.29 | 1.18 | 0.991 | 0.288 | 0.137 | 0.082 | 0.35 | 0.56 | 0.373 | 0.659 | 0.222 | 0.298 | 0.719 | -0.251 | 0.443 | 1.72 | 1.09 | -0.0741 |
| ATCTCTAGGTAAGACTCAGTTCAGTAAAGAACGC | 1.94 | 1.31 | 0.584 | 0.972 | 0.82 | 1.24 | 1.74 | 0.263 | 1.3 | 0.396 | 0.871 | 0.41 | 0.438 | 0.632 | 0.0419 | 0.985 | 0.878 | 1.74 |
